# Laboratory results: PubChem BioAssay (NCATS)
# Inconclusive results are not listed. Unmarked numbers belong to inactive results. Activity calls are given as the source filed them. Calls come from the whole dose curve. Square brackets hold non-standard residues; d marks the D form. Peptide text beside a SMILES is read from it. Nle = CCCC[C@H](N)C(=O)O
# Assay: Confirmatory qHTS for VERO E6 Cytotoxicity Assay: Counterscreen for SARS-CoV-2 CPE Assay (AID 1508605); note: nearly all actives have a fitted effect of over 60% in size
# Conditions: cell viability luminescence; series mostly up to 20 µM; activity change, negative = cytotoxic: at the top concentration
# % is set by controls: 0 for no effect and ±100 for the full control effect; potency is the fitted concentration of half-maximal effect.
SMILES,"activity change, negative = cytotoxic",Potency
Cc1nc2ccc(Oc3ccc(F)cc3)cc2c(=O)n1C[C@H]1CCCN(C(C)C)C1,-6.31%,–
CCC(C)CNCC(=O)N1CCC2SC=CC2C1COc1cccc(C)c1 (stereo not drawn),-18.4%,–
CCOc1ccc(-c2nc(-c3cccc4c3CCC4NCCO)no2)cc1OCC (stereo not drawn),-1.25%,–
CCCC[C@@H](C=O)NC(=O)[C@H](CC(C)C)NC(=O)[C@H](CC(C)C)NC(C)=O (Ac-Leu-Leu-[Nle]-aldehyde),-5.12%,–
COc1cc2nc(N3CCC(N4CCCCC4)CC3)nc(NC3CCCCCC3)c2cc1OC,–,6.31 µM (active)
C/C=C(\C)C(=O)OC1C(C)C2(O)C3C=C(C)C(=O)C3CC(CO)=CC2C2C(C)(C)C12OC(C)=O (stereo not drawn),-11% [at 10 µM],–
Cc1cnc(NC(=O)c2cc(S(=O)(=O)N(C)C)ccc2N2CCCC2)s1,-18.5%,–
COc1ccc(NS(=O)(=O)c2sc3ccc(Cl)cc3c2C)cc1N1CCNCC1,-12.9%,–
COc1ccc2c(c1)[C@]1(C[C@H]1c1ccc3c(/C=C/c4ccc(CN5C[C@@H](C)O[C@@H](C)C5)cc4)n[nH]c3c1)C(=O)N2,-32.8%,–
CC(=O)c1c(OCCN2CCCCC2)c(OCCC(C)c2ccc(F)cc2)c2oc(C)nc2c1C (stereo not drawn),-15.5%,–
COc1cc(NC(=O)Nc2cccc(CNC(=O)O[C@H]3CCOC3)c2)ccc1-c1cnco1,-14.1%,–
CC(C)c1cccc2c(-c3ccccc3)cc(-c3ccc(-c4ccc(C(=O)O)cc4)[nH]3)nc12,-28%,–
CCC[C@@H](NC(=O)N1C(=O)C(CC)(CC)[C@@H]1Oc1ccc(C(=O)N2CCN(C)CC2)cc1)c1ccc2c(c1)OCO2,-5.5%,–
